Compound activity deposited in PubChem by The Scripps Research Institute Molecular Screening Center.
In the library only some 2.8% were active in any assay of this set; here they are far more common.
PAFAH2 FP inh – inhibitors of human PAFAH2; recombinant PAFAH2, FP-rhodamine activity probe, fluorescence polarization; Q99487; AID 492956; hit rate 0.99% among 340,000; inhibition, % at 3.39 µM;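 active means inhibition above the mean over all tested compounds plus 3 SD, cut at about 30% in these data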;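 further: inhibitors block probe labeling of enzyme so polarization drops; 0% = enzyme with DMSO and 100% = wells lacking PAFAH2 protein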
pPAFAH inh – inhibitors of human plasma PAF acetylhydrolase (pPAFAH); Q13093; AID 463082; hit rate 1.5% among 330,000; inhibition, % at 3.39 µM; recombinant pPAFAH, FP-rhodamine probe fluorescence polarization;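 active means inhibition above the mean inhibition across the screen plus 3 SD, cut at about 25% in these data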;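 further: inhibitors block binding of the rhodamine activity-based probe so polarization drops; 0% = enzyme with DMSO and 100% = wells lacking pPAFAH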
DAGLB inhibitor – blocks human DAGLB lipase activity. HEK293T DAGLB membrane lysate, EnzChek fluorogenic substrate. hit rate 0.059% among 340,000. inhibition, % at 5.17 µM. Q8NCG7. AID 504411; in the data active means inhibition above about 34%;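 further: 0% = enzyme with vehicle and 100% = wells lacking enzyme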
PAFAH1B3 FP inh – PAFAH1B3 (human) inhibition | recombinant PAFAH1B3, FP-rhodamine probe, fluorescence polarization | hit rate 0.28% among 340,000 | Q15102 | inhibition, % at 3.39 µM | AID 492972;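 active means inhibition above the screen-wide average of all tested compounds plus 3 SD, cut at about 25% in these data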;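 further: 0% = enzyme with DMSO only and 100% = wells lacking PAFAH1B3 protein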
HTRA1 inh – blocks human HTRA1 serine peptidase; Q92743; recombinant HTRA1, FP-rhodamine activity-based probe, fluorescence polarization; inhibition, % at 5.96 µM; hit rate 0.5% among 340,000; in the data active means inhibition above about 36%;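 further: 0% = enzyme with DMSO and 100% = wells lacking enzyme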
Target sequence (Q92743 whole entry, looked up): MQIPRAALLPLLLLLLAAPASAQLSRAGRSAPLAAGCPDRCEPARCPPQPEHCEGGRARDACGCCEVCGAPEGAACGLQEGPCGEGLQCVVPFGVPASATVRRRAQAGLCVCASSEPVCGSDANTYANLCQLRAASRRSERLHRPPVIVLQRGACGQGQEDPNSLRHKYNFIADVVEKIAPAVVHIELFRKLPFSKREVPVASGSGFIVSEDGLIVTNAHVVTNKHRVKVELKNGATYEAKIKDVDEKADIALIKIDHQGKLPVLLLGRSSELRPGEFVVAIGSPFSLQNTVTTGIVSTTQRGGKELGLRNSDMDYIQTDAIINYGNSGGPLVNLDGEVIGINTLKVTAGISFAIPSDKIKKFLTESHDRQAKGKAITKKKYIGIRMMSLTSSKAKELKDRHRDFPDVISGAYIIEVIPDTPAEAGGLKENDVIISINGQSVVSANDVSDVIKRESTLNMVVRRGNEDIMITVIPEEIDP
PAFAH1B2 inh – PAFAH1B2 (human) inhibition; P68402; recombinant PAFAH1B2, FP-rhodamine activity probe, fluorescence polarization; inhibition, % at 3.39 µM; hit rate 1.2% among 340,000; AID 492953;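 active means inhibition above the mean of all tested compounds plus 3 SD, cut at about 24% in these data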;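 further: 0% = enzyme with DMSO and 100% = wells lacking PAFAH1B2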
PAFAH2 FP conf – confirmation of human PAFAH2 inhibitors. shares compounds with PAFAH2 FP inh. recombinant PAFAH2, FP-rhodamine activity probe, fluorescence polarization. inhibition, % at 3.39 µM. hit rate 65% among 2,300;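 active means mean inhibition over three repeats above a set limit taken from the earlier primary screen, cut at about 30% in these data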;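 further: inhibitor blocks binding of rhodamine activity probe so polarization falls; 0% = enzyme with DMSO and 100% = wells lacking PAFAH2 protein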
* marks the source's active call; other numbers are inactive results; · = no result shown.

SMILES	PAFAH2 FP inh	pPAFAH inh	DAGLB inhibitor	PAFAH1B3 FP inh	HTRA1 inh	PAFAH1B2 inh	PAFAH2 FP conf
COc1ccc(S(=O)(=O)NCCOc2ccc(Cl)cc2)cc1	-1	-2	-3	9	-11	20	·
CC(=O)c1cccc(NC(=O)COC(=O)C2CCCN2C(=O)c2cccs2)c1 (stereo not given)	2	4	-3	7	2	3	·
O=C(O)c1cc(-c2ccc(/C=C3\NC(=O)N(c4ccccc4)C3=O)o2)ccc1Cl	18	16	0	5	5	3	·
O=C(COC(=O)/C=C/c1ccco1)Nc1ccccc1	85*	10	-3	8	-5	3	83*
CSC(=S)NCc1cccnc1	-8	1	0	4	-2	5	·
O=c1cc(-c2ccccc2)nc2cc(-c3ccc(F)cc3)[nH]n12	64*	8	10	10	-13	20	0
COc1ccc(C(=O)COC(=O)Cn2[nH]c(=O)c3ccccc3c2=O)c(OC)c1	-5	7	-4	0	-2	-5	·
CC(=O)Nc1c2c(nn1-c1ccc(Cl)cc1)CSC2	-4	2	-1	5	6	5	·
COc1ccc(C(=O)OCC(=O)NC2CC2)cc1OC	67*	1	-4	4	0	3	55*
CCNC(=O)c1c(N)sc2c1CCCCC2	·	4	·	·	·	·	·
CN1CCN(CCCNC(=O)c2ccc(/C=C3\Sc4ccccc4N(Cc4ccc(F)cc4)C3=O)cc2)CC1	-11	·	3	10	-17	2	·
O=C(COC(=O)c1ccccc1SCC(=O)N1CCCC1)Nc1ccc(OC(F)F)cc1	73*	23	1	0	2	4	76*
N#Cc1ccc(Oc2cnccn2)cc1	-1	-1	-3	16	6	3	·
CC(=O)c1ccc(S(=O)(=O)Nc2ccc(C(=O)N(C)CC(=O)Nc3cccc(C)c3C)cc2)cc1	3	7	-5	3	0	4	·
O=C(CCCOC(=O)c1ccc(O)cc1)c1ccccc1	50*	13	-4	8	-7	8	45*
CC(=O)c1cccc(NC(=O)COC(=O)c2cccs2)c1	81*	8	-2	0	3	4	77*
O=C(COc1ccc(S(=O)(=O)NC2CCCCC2)cc1)NC1CCCCC1	-6	9	-2	7	-6	1	·
Cc1cccc(C)c1NC1=C(Cl)C(=O)OC1OC(=O)c1ccccc1 (stereo not given)	31*	-1	8	4	-17	3	-22
COc1ccccc1Nc1nc(N)nc(CSC(=S)N2CCCCC2)n1	37*	0	-4	2	-20	1	26
O=C(NNc1cc(N2CCOCC2)nc(N2CCOCC2)n1)c1ccc(Cl)c(Cl)c1	-6	7	2	1	-1	5	·
O=C(COC(=O)c1n[nH]c2ccccc12)Nc1cccc(S(=O)(=O)N2CCOCC2)c1	50*	·	-2	10	-9	-2	32*
O=C(COC(=O)C1CC2CCCC(C1)C2=O)NC1CCCCC1 (stereo not given)	63*	2	2	6	2	1	55*
COc1ccc(CN2C(=O)c3ccccc3C2=O)cc1C(=O)OCC(=O)NC1CCCCC1	52*	21	-2	4	-3	-1	45*
COc1cc(OC)c(N(C)S(=O)(=O)c2cccc(C(=O)OCC(=O)c3c[nH]c4ccccc34)c2)cc1Cl	-43	-21	2	-67	-89	-32	·
O=C(Nc1ccccc1)c1ccccc1NS(=O)(=O)c1ccc(Cl)s1	71*	7	11	3	-27	20	75*
SMILES	PAFAH2 FP inh	pPAFAH inh	DAGLB inhibitor	PAFAH1B3 FP inh	HTRA1 inh	PAFAH1B2 inh	PAFAH2 FP conf
Cc1ccc(C(=O)O/N=C/C2=C(Cl)c3ccccc3CC2)cc1	38*	1	-2	3	-3	4	70*
COc1cc(OC)c(C(=O)OCC(=O)NC2CCCC2)cc1OC	52*	8	-2	2	0	5	39*
COc1ccc(C(=O)OCC(=O)NC2CCCCCCC2)cc1OC	87*	13	-4	6	-2	-1	78*
CCOC(=O)C1CC2=C(CCCC2=O)NC1=O (stereo not given)	32*	·	0	7	1	3	22
COCCn1c(Cc2ccccc2)nnc1SCC(=O)NC1CC1	-7	-1	1	6	0	6	·
O=S(=O)(Nc1ccc2c(c1)OCCO2)c1ccc(F)c(F)c1	2	8	0	7	-8	9	·
CC(C)(C)c1ccc(OCC(=O)N2CCN(c3ccccn3)CC2)cc1	6	16	-5	5	-1	16	·
O=C(COC(=O)CC1CCCC1)Nc1cccc(F)c1	81*	21	-2	-1	-4	-4	81*
Cc1cccc(N2NC(=O)/C(=C/c3ccc(-c4ccc(Cl)c(C(=O)O)c4)o3)C2=O)c1	32*	·	2	24	15	17	20
CC1CCN(S(=O)(=O)c2ccc(NC(=O)CN3C(=O)NC(C)(c4ccccc4)C3=O)cc2)CC1 (stereo not given)	-2	0	-2	-3	-26	9	·
CCN(CC)S(=O)(=O)c1cccc(-n2c(O)c(C=Nc3ccccc3C(=O)O)c3ccccc3c2=O)c1	89*	10	5	0	-2	3	73*
CCOc1ccc(NC(=O)COC(=O)CCC(=O)c2cccs2)cc1	11	8	-12	7	4	-2	·
CC(=O)Oc1ccc(-c2nc3cc(Cl)ccc3c(=O)o2)cc1	2	-11	0	10	-2	0	·
COc1ccc(S(=O)(=O)N/N=c2\oc3c(OC)cccc3cc2S(=O)(=O)c2ccc(C)cc2)cc1OC	10	1	0	15	3	-3	·
Cc1ccc(NC(=O)c2ccccc2NS(=O)(=O)c2ccc(Cl)s2)cc1	71*	9	15	1	-43	11	74*
CCc1cccc(CC)c1NC(=O)COC(=O)c1ccc(F)c(S(=O)(=O)N(CC)CC)c1	30*	17	-9	8	6	4	26
CCC(C)(C)C1CCc2[nH]nc(C(=O)NCC3CC3)c2C1 (stereo not given)	10	1	-2	6	-22	20	·
O=C(COC(=O)c1cccnc1Cl)Nc1cc(S(=O)(=O)N2CCOCC2)ccc1Cl	25	2	0	2	19	2	·
O=C(NC(=S)Nc1ccc(Cl)c(C(=O)O)c1)c1ccco1	6	5	1	8	2	-1	·
CCCCNC(=O)COC(=O)c1ccc(Cl)c(S(=O)(=O)N2CCCC2)c1	44*	13	0	9	-1	4	21
